From PubChem BioAssay AID624417 (National Center for Advancing Translational Sciences (NCATS), 2012)
The whole screen tested about 410,000 compounds, of which about 6,400 (1.6%) were called active. Entries that show only a call come without a potency. Not shown: some 20% with an inconclusive outcome. This is one part of a sample in which actives are shown more often than they occur. Calls follow the shape of the dose curve; as a rule, active = well fitted inhibition curve with a large enough effect; inconclusive = small, poorly fitted or top-dose-only effect; inactive = no such curve, though single readings can be large or run the other way.

What follows are molecules tested against Glucagon-like peptide 1 receptor (Homo sapiens) (UniProt P43220) (assay: qHTS of GLP-1 Receptor Inverse Agonists (Inhibition Mode)). Settings: HEK293 GLP-1R CRE-luciferase, luminescence, 24 h, GLP-1R form is constitutively active; series mostly up to 38.3 µM.
Procedure, shortened: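 Inverse agonists were sought by their lowering of basal cAMP reporter luciferase output in HEK293 cells stably carrying constitutively active human GLP-1R, after 24 h compound treatment.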
Also: nearly all actives have a fitted effect of over 55% in size.
Potency is read from the fitted curve at half-maximal effect.

Glucagon-like peptide 1 receptor (Homo sapiens), sequence (P43220 whole entry, looked up): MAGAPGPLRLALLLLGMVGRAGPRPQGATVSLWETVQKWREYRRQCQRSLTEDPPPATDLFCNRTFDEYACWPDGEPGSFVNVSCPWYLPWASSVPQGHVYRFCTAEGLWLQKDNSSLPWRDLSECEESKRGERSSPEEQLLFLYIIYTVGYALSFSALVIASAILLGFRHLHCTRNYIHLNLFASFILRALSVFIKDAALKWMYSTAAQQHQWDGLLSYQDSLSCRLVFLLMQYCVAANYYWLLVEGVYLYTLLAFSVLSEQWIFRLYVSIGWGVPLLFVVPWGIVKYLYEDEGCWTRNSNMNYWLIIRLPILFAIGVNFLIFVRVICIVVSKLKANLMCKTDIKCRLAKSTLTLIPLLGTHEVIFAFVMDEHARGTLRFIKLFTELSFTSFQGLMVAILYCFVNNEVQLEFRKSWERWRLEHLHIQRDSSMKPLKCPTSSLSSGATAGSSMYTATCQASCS

Compound	Potency
Cc1cc(Br)ccc1NC(=O)CCCOc1cc(=O)n(C)c2ccccc12	inactive
COc1ccc(C)cc1N(CC(=O)N1CCC(C)CC1)S(=O)(=O)c1ccc(C)cc1	inactive
Cc1ccc(C)c(NC(=S)NNC(=S)Nc2ccc(C(C)C)cc2)c1	3.55 µM (active)
Cc1ccc(CN(CC(=O)NC2CCCCC2)C(=O)c2csnn2)cc1	inactive
O=C(N=C1SC2CS(=O)(=O)CC2N1Cc1ccccc1)c1ccccc1 (stereo not drawn)	inactive
CSc1ccc(/C=C/C(=O)NC23CC4CC(CC(C4)C2)C3)cc1	11.2 µM (active)
COc1ccc(C(=O)OCC(=O)Nc2cc(C)on2)cc1F	inactive
O=C1CCC(CCC(=O)N2CCCC(C(=O)c3ccc(Cl)cc3)C2)=NN1 (stereo not drawn)	inactive
Cc1cc(C)n2c(Nc3c(C)cccc3C)c(CCc3ccccc3)nc2n1	inactive
C[C@H]1CN([C@@H](C)CO)C(=O)CCCn2nncc2CO[C@@H]1CN(C)S(=O)(=O)c1cccc(C#N)c1	inactive
Cc1ccc(NC(=O)CCNS(=O)(=O)c2ccc3c(c2)oc(=O)n3C)cc1C	inactive
CCCNC(=O)C1(C)CCN(C(=O)c2cc(F)ccc2C)C1 (stereo not drawn)	inactive
COc1ccc(OC)c(NC(=O)C2CCCN2S(=O)(=O)c2ccc3c(c2)CC(C)N3C(C)=O)c1 (stereo not drawn)	inactive
C=CCn1c2c(c3ccccc31)CCC2	inactive
Cc1nc2nc3c(cn2n1)C(=O)CC(c1ccccc1)C3 (stereo not drawn)	inactive
CCN(CC)P(=O)(Nc1ccc(SC(F)F)cc1)c1ccc(N(C)C)cc1NC(=O)c1ccco1 (stereo not drawn)	2.51 µM (active)
O=C(CCNC(=O)c1ccccc1Cl)NCc1ccco1	inactive
C[C@@H]1CN([C@@H](C)CO)C(=O)CCCn2nncc2CO[C@@H]1CN(C)S(=O)(=O)c1ccc(-c2ccccc2)cc1	inactive
COc1ccc(CN2C(=O)C(CC(=O)NCCCCc3ccccc3)CC(C(=O)N3CCOCC3)=C2C)cc1 (stereo not drawn)	inactive
Cc1cccc(C)c1OCC(O)CN1CCCCC1 (stereo not drawn)	inactive
O=S1(=O)CC(N2CCN(Cc3ccccc3F)CC2)CN1Cc1cn(Cc2ccccc2)nn1 (stereo not drawn)	inactive

Compound	Potency
CCN([C@H](CO)C(C)C)S(=O)(=O)c1ccccc1Br	inactive
COc1ccc(NC(=O)CN(C)C(=O)/C=C/c2cn(Cc3ccccc3)nc2-c2cccnc2)cc1	inactive
Cc1nnc(NCCO)c2ccccc12	inactive
CC(=O)C1=CCC(c2ccccc2)N(S(=O)(=O)c2ccc(C)cc2)C1 (stereo not drawn)	inactive
CC(=O)Nc1cccc(-c2csc(Nc3cccc(C)n3)n2)c1	inactive
CCCC(=O)N1CCC1(C)C(=O)NCc1ccc(SC)cc1 (stereo not drawn)	inactive
COc1ccc(NC(=O)c2sc3nc(C)nc(N4CCN(c5ccccn5)CC4)c3c2C)c(OC)c1	inactive
O=C(CN1CCCCCC1)Nc1ccc(Cl)cc1F	inactive
CCCNC(=O)c1cc(C2CCCCN2S(=O)(=O)c2cn(C)cn2)on1 (stereo not drawn)	inactive
COc1cc2c(cc1O)C(SC)=NC(C)(C)C2	10 µM (active)
Cc1cccc(N2CCN(Cc3nc(C4CC4)no3)CC2)n1	inactive
Clc1ccc(-c2cc(-c3ccccn3)on2)c(Cl)c1	5.62 µM (active)
O=C(NCCCN1CCN(c2cccc(Cl)c2)CC1)c1nnc(Cc2ccc(F)cc2Cl)o1	12.6 µM (active)
NS(=O)(=O)c1ccc(CCNC(=O)c2ccc(Cl)c(S(=O)(=O)N3CCCCCC3)c2)cc1	inactive
C=CCOC(=O)C1=C(C)NC(C)=C(C(=O)OCC=C)C1c1cccs1	10 µM (active)
COc1ccc(CCC(=O)NCCc2csc(-c3ccc(Cl)cc3)n2)cc1	10 µM (active)
CC(=O)C[C@@H]1OC[C@H](CO)N1S(=O)(=O)c1ccc(C)cc1	inactive
COc1ccc(NC(=O)CSc2nccn2Cc2ccc3c(c2)OCO3)cc1	inactive
COc1ccc(CC(=O)N/N=C/c2cc([N+](=O)[O-])cc(Br)c2O)cc1	inactive
Cc1noc(C)c1NC(=O)N(C)C[C@@H]1Oc2cc(Br)ccc2S(=O)(=O)N([C@@H](C)CO)C[C@H]1C	inactive
C=C(Br)Cn1c(CCCC)nc2ccccc21	2.82 µM (active)

Compound	Potency
Cc1ccn(CC(=O)NC2CCCN(Cc3ccccc3F)C2)n1 (stereo not drawn)	inactive
CC(=O)N1C[C@@H](CO)[C@@H](N(C)C(=O)c2ccco2)C[C@H]1c1ccccc1	inactive
CCc1nnc(NC(=O)c2ccco2)s1	inactive
Cc1nc2ccccc2c(C(=O)O)c1-c1ccccn1	inactive
CC1(C(=O)NS(=O)(=O)c2ccccc2)CCN1C(=O)C1CCCCC1 (stereo not drawn)	inactive
C=CC(COCc1ccccc1)N(Cc1ccccc1)S(=O)(=O)c1ccccc1Br (stereo not drawn)	10 µM (active)
COc1ccc(CNC(=O)c2ccc(-c3cccnc3)c3ccoc23)cc1OC	inactive
CCc1ccc([C@@H]2CC(=O)[C@@H]3CN(S(=O)(=O)c4ccc(C)cc4)[C@H](c4ccc(Cl)cc4)C[C@@H]3N2S(=O)(=O)c2ccc(C)cc2)cc1	inactive
CCOC(=O)C1CCCN(C(=O)c2ccc(N(C)C)cc2)CC1 (stereo not drawn)	inactive
Cc1c(C(=O)NCc2ccc(C#N)cc2)sc(=O)n1Cc1ccc(C(=O)N(C)C)cc1	inactive
CCN1CCN(c2ncc3c(n2)CC(c2ccccc2O)CC3=O)CC1 (stereo not drawn)	10 µM (active)
CC(C)Nc1ncnc2c1ncn2[C@H]1CN(Cc2ccncc2)C[C@@H](CO)O1	inactive
CC(=O)OC[C@@H]1CN(Cc2ccccc2)C[C@H](n2cnc3c(NCc4ccco4)ncnc32)O1	inactive
Cc1cccc(C(=O)N2CCN(S(=O)(=O)N3CCCCC3)CC2)c1	inactive
CC(=O)Oc1cc2c(C(=O)NCCN3CCOCC3)c(C)oc2c2ccccc12	10 µM (active)
c1ccc2c(CNn3cnnc3)cccc2c1	inactive
CN(CCO)C(=O)c1nc[nH]c1C(=O)N(C)Cc1ccccc1	inactive
Cc1ccc(NC(=S)N(CCCN2CCCC2)Cc2cccn2Cc2ccc(Cl)cc2)cc1	2.24 µM (active)
Nc1cc(=O)c2[nH]cnc2[nH]1	inactive
O=C(Nc1ccc(S(=O)(=O)Nc2nccs2)cc1)c1cc(-c2ccncc2)nc2ccccc12	inactive
Cc1ccc(CNC(=O)CSc2c3c(nc4cc(Cl)ccc24)CCCC3)cc1	inactive
